Shown are actives, neighbours in structure and some others; about 19% of the full set was active somewhere.
HT1080NT lethal: kills 2HG-producing HT-1080-NT fibrosarcoma cells | HT-1080-NT fibrosarcoma viability, CellTiter-Glo ATP luminescence, 48 h | Potency, µM (doses to about 46.1 µM), inactives show at the top dose activity, negative = less viability, usual class: cytotoxic | actives 1.6% (n = 360,000) | AID 686970;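 note: NT is the 2HG producing partner of a matched IDH1 knockdown line; potency is the fitted concentration of half-maximal effect; 0% = DMSO-treated cells and -100% = media-only wells without cells; nearly all actives have a fitted effect of over 55% in size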
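Viability by CellTiter-Glo luminescence after 48 h compound exposure at 37C of HT-1080-NT cells (750/well, RPMI, 5% FBS). % activity scaled between DMSO wells and medium-only wells, then curve-fitted and categorized by curve class.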
DT40 TDP1 no CPT: qHTS for Inhibitors of human tyrosyl-DNA phosphodiesterase 1 (TDP1): qHTS in cells in absence of CPT. DT40 Tdp1-/- hTDP1 cells, no CPT, ATP luminescence, 48 h. Potency, µM (doses to about 46.2 µM), for the others: at the top dose activity change, negative = growth inhibition, usual class: inhibitors. actives 15% (n = 420,000). AID 686978, 2013; note: potency is the fitted concentration of half-maximal effect; nearly all actives have a fitted effect of over 55% in size
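Growth of hTDP1-complemented DT40 Tdp1-knockout cells is measured by ATP luminescence after at least 48 hr compound exposure at 37 °C, with DMSO substituting for the 20 nM CPT used in the parallel screen.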
TDP1 cell CPT: DT40-hTDP1 cell growth loss with CPT; chicken DT40 Tdp1-/-;hTDP1 cells + 20 nM CPT, ATP luminescence, 48 h; Potency, µM (titrated, usually from 46.2 µM), for inactives: at the highest dose activity change, negative = growth inhibition, most hits filed as inhibitors; actives 12% (n = 420,000); note: potency is the fitted concentration of half-maximal effect; nearly all actives have a fitted effect of over 55% in size
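Chicken DT40 Tdp1-/- cells complemented with human TDP1, 400 cells/well, exposed to compounds plus 20 nM camptothecin for at least 48 h at 37 C; viability read as ATP content by CellTiter-Glo luminescence.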
IL1B secr inh: blocks inflammasome-driven IL-1 beta release; THP-1 LPS/ATP IL-1B secretion, AlphaLISA, 16 h; hits give low values; activity change, % at 57.5 µM; actives 4.7% (n = 360,000); AID 743279; in the data active = activity change below about -50%; inconclusive = mostly about -30% to -49%
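THP-1 cells pretreated 1 hr with compounds (up to 57.5 uM final), then stimulated with LPS (250 ng/mL final) plus ATP (1.25 mM final); secreted IL-1B measured by AlphaLISA after 16 hr, decreased signal indicating inhibition.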
HT1080 IDH1KD tx: toxicity to HT-1080 IDH1 knockdown cells (counter line) | HT-1080 IDH1 knockdown viability, ATP luminescence, 48 h | Potency, µM (doses to about 46.1 µM), without a hit: at the top dose activity, negative = toxicity, actives largely listed as cytotoxic | actives 2% (n = 360,000) | AID 686971;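 note: potency is the fitted concentration of half-maximal effect; 0% = DMSO wells and -100% = cell-free medium wells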
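HT-1080-IDH1KD cells (IDH1 knocked down), 750/well in RPMI with 5% FBS, treated with compound 48 h at 37 degrees C. Viability by CellTiter-Glo luminescence, normalised to DMSO and no-cell wells; concentration-response curves classed.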
The depositor's hits bear a star; i = inactive; ? = inconclusive; · = no result given; [ ] = another dose, or the depositor's remark. Unless noted, calls come from the whole dose curve; as a rule, active = well fitted curve in the direction sought with a large enough effect; inconclusive = small, poorly fitted or top-dose-only effect, or another doubt; inactive = no such curve, though single readings can be large; an effect the other way counts as inactive or inconclusive. Unless noted, % is set by controls: 0 for no effect and ±100 for the full control effect.

SMILES	HT1080NT lethal	DT40 TDP1 no CPT	TDP1 cell CPT	IL1B secr inh	HT1080 IDH1KD tx
CCc1ccc(-c2cc(C)no2)cc1S(=O)(=O)NCc1ccco1	-17%	?	21µM*	19	?
CC1(C)Oc2ccc3ccc(=O)oc3c2/C(=C/Nc2ccccc2)C1=O	-25%	-28%	?	-59*	-28%
CCOC(=O)c1cnc(SC)nc1Sc1cc(Cl)ccc1Cl	17%	18µM*	21µM*	0	15%
Cc1c(C(=O)O)sc2nc3n(c(=O)c12)CCCCC3	3%	-3%	3%	17	6%
N#Cc1cccc(S(=O)(=O)NCC(=O)NCc2ccc3c(c2)OCO3)c1	3%	11%	-19%	28	-1%
Cc1cccc2c1-c1sc(C(=O)Nc3ccccc3N3CCN(C)CC3)cc1CO2	?	18µM*	18µM*	-93*	-30%
CCc1ccc(CNC(=O)C2CCCN(S(=O)(=O)N(CC)c3ccccc3)C2)cc1 (configuration not stated)	-6%	?	?	30	-7%
Cc1ccc2cc3c(N)c(C(=O)N4CCOCC4)sc3nc2c1	-21%	?	-9%	-24	-19%
COc1ccc(NC(=O)Nc2nnc(N3CCCCCC3)s2)c(OC)c1	·	18µM*	?	·	·
CCOc1cc(NC(=O)c2ccco2)c(OCC)cc1NC(=O)CCc1ccccc1OC	-5%	7.3µM*	9.2µM*	-3	-3%
CCOc1ccccc1/C=C(/NC(=O)c1ccccc1)C(=O)N1CCCCC1	-2%	?	?	?	0%
Cc1csc2ncnc(NCCc3ccccn3)c12	-20%	3.7µM*	6.5µM*	-27	-20%
COc1ccc(-c2oc3ncnc(NCCCN(C)C)c3c2-c2ccc(OC)cc2)cc1	?	18µM*	?	-64*	?
Cc1ccc(C(=O)NCCCN2CCOCC2)o1	-6%	8%	2%	23	0%
COc1ccc(N2CCN(C(=O)c3ccncc3)CC2)cc1	5%	-20%	-24%	5	-1%
COc1ccc2c(c1)OC[C@H]1[C@H]2N2C(=O)CNC(=O)[C@@]2(C)[C@H]1c1ccccc1	11%	3%	7%	29	5%
COc1ccc(CNc2nc(NC(C)=O)nn2-c2ccccc2)cc1	-7%	-3%	0%	7	13%
Cc1nn2c(N3CCN(C)CC3)c3c(nc2c1-c1ccccc1)CCCC3	-8%	-25%	?	-22	-8%
CC1(c2nc3ccccc3[nH]2)c2ccccc2C(=O)N1Cc1ccccn1 (configuration not stated)	19%	-23%	4%	20	4%
COc1ccc(CCNC(=O)COC(=O)c2cc(S(=O)(=O)N3CCOCC3)ccc2C)cc1OC	3%	?	18µM*	12	13%
CC(=O)Nc1ccc(Nc2ccc(S(=O)(=O)C(F)(F)F)cc2[N+](=O)[O-])cc1	-15%	21µM*	?	-60*	-21%
COCc1cccc(-c2csc(C(C)(O)c3ccc(OC)cc3)n2)c1 (configuration not stated)	13%	?	?	17	-3%
C(=N\Nc1ccccn1)/c1ccc(N2CCOCC2)cc1	-1%	16µM*	23µM*	-25	0%
CCSc1nc2n(n1)C(c1ccc(C(=O)O)cc1)C(C(=O)Nc1ccccc1C)=C(C)N2 (configuration not stated)	·	-3%	2%	·	·
CCc1c(C(=O)O)[nH]c2ccc(Br)cc12	-7%	-5%	1%	12	-11%
SMILES	HT1080NT lethal	DT40 TDP1 no CPT	TDP1 cell CPT	IL1B secr inh	HT1080 IDH1KD tx
COCCNC(=S)N1CCN(c2cccc(C(F)(F)F)c2)CC1	-5%	23µM*	?	20	?
CCN(CC)CCn1c2c(c(SCC(=O)NCc3ccccc3)nc1=O)CCC2	-3%	-1%	6%	-19	-6%
CC(C)(C)c1ccc(OCC(=O)NCc2ccco2)cc1	-9%	?	-13%	-15	-11%
CCCCOc1ccc(C(C)NC(=O)CN2C(=O)CSc3ccc(S(=O)(=O)N4CCOCC4)cc32)cc1 (configuration not stated)	·	23µM*	?	·	·
Cn1cc(CN2CCC(n3nccc3NC(=O)c3ccccc3Cl)CC2)cn1	14%	-5%	-2%	1	16%
Cc1cc(/C=N/NC(N)=S)c(C)n1-c1ccc(Cl)c(Cl)c1	-4%	3.7µM*	2.6µM*	108	?
COC(=O)C1CCN(C(=O)COC(=O)c2ccc3[nH]c4c(c3c2)CCCC4)CC1	10%	10µM*	13µM*	12	7%
CCN(CC)S(=O)(=O)c1cccc(NC(=O)C2SC(=Nc3ccc(C)cc3C)C(C(=O)NCC3CCCO3)=C2N)c1 (configuration not stated)	-1%	23µM*	?	0	-20%
CC(C)NC(=O)C1(C)Cc2c(-c3ccc(N(C)C)cc3)ccnc2O1 (configuration not stated)	-4%	4.1µM*	4.1µM*	8	-2%
CC(C)c1nc2cc(C(=O)N3CCN(c4cnccn4)CC3)ccc2o1	-4%	-10%	-9%	1	7%
Cc1cc(NC(=O)NC(C(F)(F)F)C(F)(F)F)no1	2%	15%	18%	7	0%
COc1ccc(C)cc1S(=O)(=O)NCC(c1cccnc1)N1CCc2ccccc2C1 (configuration not stated)	-5%	-12%	-28%	4	-4%
Cc1cccc(C(=O)NNC(=O)c2ccc3ccccc3c2)c1	6%	6%	-6%	?	9%
COc1ccccc1-c1ccc(SCc2ccccc2)nn1	-20%	21µM*	?	55	-11%
CCOC(=O)c1[nH]c(C)c(C(=O)Nc2ccc(C)c(F)c2)c1C	10µM*	18µM*	10µM*	40	3.5µM*
CCOc1ccc(/C=C/C(=O)c2ccccc2)cc1OC	-7%	?	?	-103*	0%
O=C(CN1C(=O)NC2(CCc3ccccc32)C1=O)Nc1ccc(Cl)cc1F (configuration not stated)	-12%	?	9%	-2	-19%
COc1ccc(C(=O)c2oc3ccc(OC)cc3c2N)cc1	10%	16µM*	?	?	10%
COc1ccc(-c2nc(SCC(=O)Nc3ccc4c(c3)OCCO4)c(-c3ccccc3)[nH]2)cc1	·	23µM*	?	·	·
COc1cccc(/C=N/NC(=O)c2cc(-c3cccn3C)n[nH]2)c1O	-17%	6.5µM*	5.8µM*	80	?
O=C(/C=C/c1cccc(F)c1)Nc1ccc(S(=O)(=O)N2CCOCC2)cc1	-6%	?	?	-22	-6%

Screening results (PubChem BioAssay)
